Results on 55 compounds are retold here after PubChem BioAssay AID485346 (Sanford-Burnham Center for Chemical Genomics, 2010).

The whole screen tested about 330,000 compounds, of which about 10,000 (3%) were called active. The entries come from a sample that favours actives as a whole. A number with no mark means an inactive call.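 Rule for the calls: active = inhibition of at least 50% at 8 µM in the primary screen; inactive = the rest.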

In general, inhibition refers to the drop in the measured response relative to a control, in per cent.

Protein Mdm4 (Homo sapiens) + E3 ubiquitin-protein ligase Mdm2 (Homo sapiens), sequence (O15151 whole entry, looked up): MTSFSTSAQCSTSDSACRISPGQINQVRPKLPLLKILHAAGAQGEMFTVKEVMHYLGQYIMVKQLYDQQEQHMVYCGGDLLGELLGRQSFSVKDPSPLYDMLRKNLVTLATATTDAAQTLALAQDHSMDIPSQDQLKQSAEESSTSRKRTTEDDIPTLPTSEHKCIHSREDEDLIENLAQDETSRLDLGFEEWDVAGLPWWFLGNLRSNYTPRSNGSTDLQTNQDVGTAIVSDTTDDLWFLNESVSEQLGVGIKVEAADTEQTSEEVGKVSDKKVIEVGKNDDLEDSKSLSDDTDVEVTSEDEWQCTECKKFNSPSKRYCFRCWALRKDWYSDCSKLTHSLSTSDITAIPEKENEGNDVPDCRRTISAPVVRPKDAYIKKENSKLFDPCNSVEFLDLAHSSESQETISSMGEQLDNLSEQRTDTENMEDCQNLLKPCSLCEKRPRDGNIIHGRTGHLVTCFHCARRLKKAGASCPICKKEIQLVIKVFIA
Protein Mdm4 (Homo sapiens) + E3 ubiquitin-protein ligase Mdm2 (Homo sapiens), sequence (Q00987 whole entry, looked up): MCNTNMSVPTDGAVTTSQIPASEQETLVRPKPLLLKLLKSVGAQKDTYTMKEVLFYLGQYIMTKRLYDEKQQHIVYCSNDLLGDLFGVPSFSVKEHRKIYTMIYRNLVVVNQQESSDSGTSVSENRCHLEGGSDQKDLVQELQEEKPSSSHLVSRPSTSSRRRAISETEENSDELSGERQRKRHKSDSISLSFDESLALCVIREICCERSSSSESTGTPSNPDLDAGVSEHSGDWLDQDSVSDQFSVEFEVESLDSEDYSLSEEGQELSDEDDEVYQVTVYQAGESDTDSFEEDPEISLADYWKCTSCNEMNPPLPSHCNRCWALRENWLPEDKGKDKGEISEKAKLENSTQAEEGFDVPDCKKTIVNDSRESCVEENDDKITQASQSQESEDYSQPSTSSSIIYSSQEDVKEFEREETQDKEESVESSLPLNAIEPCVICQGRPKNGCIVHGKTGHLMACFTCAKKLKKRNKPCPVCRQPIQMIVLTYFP

This experiment has as its target Protein Mdm4 (Homo sapiens) + E3 ubiquitin-protein ligase Mdm2 (Homo sapiens) (UniProt O15151+Q00987). The experiment in a line: disruptors of Mdm2/MdmX RING complex – cell-based, luminescence, split luciferase, SaOS-2, uHTS, primary screen (AID 485346). Conditions: SaOS-2 split-luciferase Mdm2/MdmX complementation, at 8 µM, hits give high values.
Regarding `Cc1cccc(C)c1NC1=NC(=S)N(c2ccc(N(C)C)cc2)C1(C)C`, the inhibition is 13.2%.

As for `O=C(CCCCCn1c(=S)[nH]c2cc3c(cc2c1=O)OCO3)N1CCN(c2ccc(F)cc2)CC1`, the inhibition is 53.5% (active). For `COCCCNC(=S)NCCNc1nc2cc(C)c(C)cc2cc1C#N` the value was -28.9%; for `N#CCc1ccc(OC(=O)c2cccnc2)cc1`, 12.8%. The value for `CN1CCN(S(=O)(=O)c2ccc(N3CCN(c4ccccc4O)CC3)c([N+](=O)[O-])c2)CC1` was 2.63%; that for `O=C(CCn1c(=S)[nH]c2cc3c(cc2c1=O)OCO3)NCc1ccc(Cl)cc1` was 56.3% (active); that for `O=C1c2ccccc2C2=Nc3ccccc3SC(c3ccccc3F)C12` (stereo not given) was 65.3% (active). On to `CCOC(=O)c1ccccc1NC(=O)CSc1nc2ccccc2c(=O)[nH]1`, for which the inhibition is 10.1%. For the compound `Cc1csc(=O)n1CCC(=O)OCC(=O)NNC(=O)c1ccc(Br)cc1`, the inhibition was 8.79%. For the compound `Cc1nn(C)c(Cl)c1CN1CCC(n2nccc2NC(=O)C2CCCC2)CC1`, the inhibition is 12.6%.

As for `O=c1cc(C(F)(F)F)[nH]c(=O)n1C1CCCCC1`, the inhibition is -23.2%. `CCOC(=O)N1CCN(C(=O)C(=O)Nc2sc3c(c2C#N)CC(C)(C)OC3)CC1`: the inhibition was 13.5%.

For the compound `O=C(Cn1c2[n+](c3ccc(C(F)(F)F)cc31)CCCCC2)Nc1c(F)cccc1F`, the inhibition is 13%.

Take `Cc1ccc(CNC(=O)Cn2cnc3c(NCc4ccccc4)ncnc32)o1`: the inhibition is 28.2%.

In the case of `CCOC(=O)NNC(=O)c1ccc(Cl)cc1`, the inhibition was 9.31%.

As for `Clc1ccc(C[n+]2cc(-c3ccc(Cl)cc3)n3c2CCC3)cc1`, the inhibition was 31.8%. For `CC(=NC1CCN(Cc2ccccc2)CC1)c1c(O)[nH]c(=O)[nH]c1=O` the value was 10.7%; for `CCS(=O)(=O)c1ccc2c(c1)N(S(=O)(=O)c1ccccc1)CC(C(=O)O)O2` (stereo not given), -32%.

`CCCCCCc1cc2cc(-c3nnc(-c4ccccc4)o3)c(=O)oc2cc1O`: the inhibition is 84.7% (active). The value for `CCCC(=O)Nc1nc2ccc(NC(=O)c3c(F)c(F)c(OC)c(F)c3F)cc2s1` was 40.2%. The value for `COC(c1ccccc1)c1nnc(CCC(=O)N2CCN(CCOc3ccccc3)CC2)o1` (stereo not given) was -18.9%. The value for `O=C(COC(=O)CN1C(=O)C2CCCCC2C1=O)Nc1ccc(F)c(F)c1F` (stereo not given) was 34.5%.

On to `CCOc1cc(CNCc2ccccn2)ccc1OCC(=O)NC(C)(C)C`, for which the inhibition was -2.81%. The value for `CCc1nc2sc3c(Cl)ncnc3c2c2c1CCCC2` was 64.4% (active). Regarding `Cc1cc(NC(=O)CCC(=O)N(Cc2ccccc2)C(C(=O)NC2CCCC2)c2ccc(C)o2)no1` (stereo not given), the inhibition is 16.1%. The value for `CC(NC(=O)Nc1ccccc1)C(c1cccs1)N1CCN(c2ccccc2)CC1` (stereo not given) was 58.6% (active); that for `Cc1ccc(C(=O)NNC(=O)c2cccs2)cc1` was -2.54%; that for `CCN(Cc1cc2cc(C)ccc2[nH]c1=O)S(=O)(=O)c1ccccc1` was 22.4%. The value for `COc1ccc(Cl)cc1NC(=O)CN(C)C(=O)c1cc2ccccc2cc1OC` was 29.4%. For `COc1cc(C(=O)NCc2nnc(SCC(=O)Nc3nc4ccc(C)cc4s3)o2)cc(OC)c1OC` the value was 53.5% (active); for `CCn1nccc1C(=O)Nc1ccc(Cl)c(Cl)c1`, 28.3%. As for `COc1cc(OC)c(/C=N/NC(=O)c2ccc([N+](=O)[O-])cc2)cc1Br`, the inhibition was 46.6%. For `C=C(C)COc1ccc(-c2n[nH]c(C)c2-c2ccccc2)c(O)c1` the value was 53.7% (active); for `Cc1ccc(-c2cn3cc([N+](=O)[O-])ccc3n2)cc1`, -68.9%. For `CC(C(=O)N1CCN(c2ccccc2F)CC1)c1ccc([N+](=O)[O-])cc1` (stereo not given) the value was -3.99%. For `COc1ccc(NC(=O)CS(=O)(=O)c2ccccc2)cc1` the value was -16.7%; for `Cc1noc(C)c1C(=O)OCC(=O)N1CCN(S(=O)(=O)c2ccc3ccccc3c2)CC1`, -6.59%; for `Cc1ccc2[nH]c(=O)c(CN(CCCN(C)C)C(=O)Nc3cccc(Cl)c3)cc2c1`, 66.9% (active). As to `CSc1nnc2ccc(-c3ccc(C)cc3)nn12`, the inhibition was 34.9%. `CC(=O)c1c(OCC(=O)N(C)C2CCCCC2)ccc2c(C)cc(=O)oc12`: the inhibition is 4.3%. The value for `Cc1c(C=O)c2ccccc2n1CCOc1ccccc1` was 11.3%. For `CCCc1nc(NCc2ccc3c(c2)OCO3)c2nnn(Cc3ccccc3Cl)c2n1` the value was 75.2% (active); for `c1ccc(-c2cc3c(NCC4COc5ccccc5O4)ncnc3s2)cc1` (stereo not given), 31.6%; for `CCC(C)c1ccccc1NC(=O)CN(C)CC(=O)Nc1ccccc1SC` (stereo not given), 9.56%. The value for `O=C(O)CCCCCNc1ncnc2ccc(Br)cc12` was -1.34%; that for `O=C(Cc1ccccc1)N1N=C(c2ccncc2)CC1(O)C(F)(F)F` (stereo not given) was 13.3%; that for `O=C(OCCN1CCOCC1)C1(c2ccccc2)CCCCC1` was -8.86%. In the case of `O=C(/C=C/c1ccccc1[N+](=O)[O-])OCC(=O)N1CCCC1`, the inhibition was 15%. With `CCC(C)c1ccc(NC(=S)N2CCCC2)cc1` (stereo not given), the inhibition is 17.9%. For `CC(=O)OCCC(C)C` the value was 9.67%; for `COc1cccc2sc(NNC(=O)c3nc4ccccc4s3)nc12`, 59.4% (active). For `COc1ccc(S(=O)(=O)Nc2ccc3cn[nH]c3c2)cc1[N+](=O)[O-]` the value was 0.751%. For `COc1cccc(CNC(=O)CN2C(=O)NC(Cc3ccccc3)(c3ccccc3)C2=O)c1` (stereo not given) the value was -11%. As to `C=CCOC(=O)C1=C[C@H](c2ccc(Br)cc2)C[C@H](OCCCCO)O1`, the inhibition was 25.6%. For `Cc1ccc(CN2CC(C(=O)N3CCN(S(=O)(=O)c4ccccc4)CC3)CC2=O)cc1` (stereo not given) the value was -7.06%.
